Screens deposited in PubChem by The Scripps Research Institute Molecular Screening Center.
GPR151 activ: activators of human GPR151, primary screen, cell-based, PathHunter beta-arrestin, luminescence | G-protein coupled receptor 151 (Homo sapiens), Q8TDV0 | PathHunter beta-arrestin GPR151 cells | activation, % at 11.2 µM | hit rate 1% among 650,000; in the data active = activation above about 4.9%;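 note: 0% = median of compound wells and 100% = cells with positive control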
FBW7 act: FBW7 E3 ligase activators, primary screen, biochemical, AlphaScreen, human; AlphaScreen FBW7–phospho-cyclin E peptide binding, activator screen; F-box/WD repeat-containing protein 7 (Homo sapiens), Q969H0; normalized activity (activation), % at 26.1 µM; hit rate 0.13% among 650,000; in the data active = normalized activity above about 1.9%;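 note: purified mutant Fbw7 with reduced substrate affinity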
Target sequence (Q969H0 whole entry, looked up): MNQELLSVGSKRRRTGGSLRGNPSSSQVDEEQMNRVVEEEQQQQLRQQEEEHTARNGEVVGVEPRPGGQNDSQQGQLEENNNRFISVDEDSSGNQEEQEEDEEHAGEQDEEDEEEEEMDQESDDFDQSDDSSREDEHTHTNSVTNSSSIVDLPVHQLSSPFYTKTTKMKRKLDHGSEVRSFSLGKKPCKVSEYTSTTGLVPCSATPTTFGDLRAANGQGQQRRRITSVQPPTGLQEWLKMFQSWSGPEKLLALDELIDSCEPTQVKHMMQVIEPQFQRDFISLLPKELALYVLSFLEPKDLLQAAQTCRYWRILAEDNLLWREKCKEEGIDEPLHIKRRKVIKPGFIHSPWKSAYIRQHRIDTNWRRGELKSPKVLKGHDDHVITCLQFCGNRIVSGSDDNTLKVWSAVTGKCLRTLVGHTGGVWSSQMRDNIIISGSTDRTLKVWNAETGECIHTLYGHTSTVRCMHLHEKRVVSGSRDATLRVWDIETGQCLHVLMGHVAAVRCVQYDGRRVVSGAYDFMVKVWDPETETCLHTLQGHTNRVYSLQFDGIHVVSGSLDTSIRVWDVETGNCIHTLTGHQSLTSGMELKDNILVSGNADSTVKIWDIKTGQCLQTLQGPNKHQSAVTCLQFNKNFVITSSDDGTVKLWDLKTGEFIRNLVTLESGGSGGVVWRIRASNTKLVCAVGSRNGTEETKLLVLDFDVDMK
TEAD-YAP block: TEAD-YAP interaction inhibition, primary screen, TEAD-YAP interaction inhibitor project, luminescence, HEK-TIYL cells; inhibition, % at 9.12 µM; TEAD-Gal4/YAP UAS-luciferase luminescence; hit rate 1.4% among 640,000; in the data active = inhibition above about 32%;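 note: 0% = median of test compound wells and 100% = reference inhibitor wells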
MITF inh: MITF inhibitors, primary screen, biochemical, AlphaScreen, human; Microphthalmia-associated transcription factor (Homo sapiens), O75030; AlphaScreen MITF homodimerization, bead proximity signal; inhibition, % at 2.6 µM; hit rate 0.91% among 650,000; in the data active = inhibition above about 50%;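 note: 0% = vehicle wells with protein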
* marks the source's active call; other numbers are inactive results; ! = not confirmed by another sample. A selection: hits, their analogues and other compounds. The true share with any hit is near 3.5%.

SMILES	GPR151 activ	FBW7 act	TEAD-YAP block	MITF inh
O=C(Nc1ccc(Br)cc1F)c1cnccn1	0.8	-0.3	-7.7	3.6
Cc1cccc(NC(=O)CSc2ccc3nnc(-c4cccnc4)n3n2)c1C	0.9	0.7	18.2	16.8
Oc1c(Cl)cc(Cl)cc1/C=N/Nc1nc2ccccc2[nH]1	0.4	-0.1	60.7*	-22.3
CN(C)c1ccc(-c2cnc(Nc3ccc(Cl)cc3)c3nccn23)cc1	-0.2	-0.4	-3.5	-10.1
COc1cc2nc(SCC(=O)Nc3cc(C(F)(F)F)ccc3Cl)n(Cc3ccc(Cl)cc3)c(=O)c2cc1OC	-0.6	0.0	0.7	1.4
O=C1OC(c2ccc(Cl)cc2)=C/C1=C\c1ccc(-c2cccc(C(=O)O)c2)o1	0.2	0.3	4.2	12.4
O=C(NC1CC1)c1ccc(-c2nc(Nc3ccccc3)c3ncn(-c4ccsc4)c3n2)cc1	1.3	25.2*	23.0	13.2
CCN=Cc1c(O)n(-c2ccc(Cl)cc2)c(=O)[nH]c1=O	-1.1	-0.1	0.1	-6.8
Cc1cc(C)n(CCCNCC(O)COCc2ccccc2)n1 (configuration not stated)	0.4	-0.2	4.6	37.8
CC(=O)Nc1ccc(NC(=O)c2cc(C)nc3ccc(C)cc23)cc1	1.3	-0.1	34.9*	-9.0
N=C1/C(=C/c2ccc(OCc3ccc4c(c3)OCO4)c(Cl)c2)C(=O)N=C2SC=CN12	-4.6	0.1	39.4*	-5.1
COc1cc(/C=C2\N=C(c3ccccc3F)OC2=O)cc(Br)c1OC(C)=O	0.0	0.1	5.9	-15.5
Cc1cc2nnc(SCC(=O)Nc3cccc4ccccc34)n2c(N)n1	-0.9	0.0	1.2	-2.3
Cc1ccc2ncnc(NC3CCCCC3)c2c1	-1.3	0.4	36.7*	31.6
NC(=S)NNc1cccc2cccnc12	0.4	-0.5	2.4	74.2*!
O=C(CC1c2ccccc2Oc2ccccc21)Nc1ccccn1	0.2	0.1	25.2	16.9
O=C1NC(=Nc2ccc(O)cc2)S/C1=C/c1ccccc1	-0.9	0.2	2.4	17.9
O=C(Nc1nccs1)c1cc([N+](=O)[O-])ccc1Cl	-0.6	0.2	44.6*	6.9
COC(=O)c1ccc(N/C=C2/CCc3ccccc3C2=O)cc1	-5.8	0.0	68.3*	23.5
CCOc1cccc2c1OC(c1cc(OC)c(OC)c(OC)c1)N1N=C(c3cccs3)CC21 (configuration not stated)	-1.0	-0.1	-68.2	-0.5
NC(=O)c1c(Nc2ccc3c(c2)OCO3)sc(C(=O)c2ccc(Cl)cc2)c1N	2.3	-0.4	-2.5	-0.2
Brc1ccc2ncnc(NCc3ccccc3)c2c1	-0.1	0.3	59.8*	-4.9
N#CC1=C(SCC(=O)Nc2cc(Cl)cc(Cl)c2)NC(=O)CC1c1cccs1 (configuration not stated)	-0.8	-0.1	43.1*	-7.1
Cc1ccc2nc(=S)n(C(=O)c3ccccc3F)n2c1	-1.1	-0.1	62.4*	2.0
O=C(Nc1cccc2ccc(-n3ccnc3)nc12)c1ccccc1Cl	1.1	2.3*	9.2	2.3
SMILES	GPR151 activ	FBW7 act	TEAD-YAP block	MITF inh
O=C(Cn1c2c(c3ccccc31)CCC2)Nc1nccs1	-0.2	-0.1	34.4*	3.8
CC(C)OCCCNc1ncnc2ccc(Br)cc12	1.0	-0.1	46.5*	-7.6
CC(C)CC1C(=O)Nc2cc(S(C)(=O)=O)ccc2N1C(=O)C1CCCCC1 (configuration not stated)	-0.8	0.1	-15.6	1.7
O=C(O)c1cc2c3c(c1)C1CC=CC1C(c1ccc(Br)cc1)N3CC1CC=CC21 (configuration not stated)	-1.3	-0.1	-5.5	71.6*
O=c1c(CN2CCN(Cc3ccccc3)CC2)coc2ccccc12	-1.6	-0.1	67.0*	42.6
CC1CCN(c2ccc3nc4ccccc4c(=O)n3n2)CC1	-7.7	0.2	75.7*	-3.8
C(=N\Nc1ncnc2c1cnn2Cc1ccccc1)/c1cccnc1	1.7	-0.1	1.1	-3.7
COc1cc(C)ccc1OCCN1CCNCC1	1.2	-0.1	4.0	19.9
CCc1nc2sc(C(c3ccc(OC)c(OC)c3)N3CCCCC3)c(O)n2n1 (configuration not stated)	0.0	0.2	-2.1	-12.8
O=C1C(Cl)=C(N2CCCCC2)C(=O)C(Cl)=C1/C=C/N1CCCCC1	1.0	-0.5	4.1	86.2*
O=C(O)C1CCCN(c2nn3cc(-c4ccc(F)cc4)nc3s2)C1 (configuration not stated)	-12.9	0.2	84.7*	-4.9
CC(=O)Nc1ccc(Nc2nc(Nc3ccncc3)nc3c2ncn3-c2ccccc2)cc1	-1.9	3.4*	44.9*	-14.0
O=C1Nc2ccc(S(=O)(=O)N3CCCCC3)c3cccc1c23	0.1	-0.1	-5.2	-15.9
CCOc1ccc(NC(=O)c2oc(=O)c3ccccc3c2-c2ccccc2)cc1	-1.0	0.0	4.8	4.4
Cc1ccc(-c2n[nH]c(C3CCN(CC(=O)Nc4ccc5c(c4)OCCO5)CC3)n2)cc1	1.1	-0.1	12.2	2.1
Oc1cccc(-c2cnn3c(NCCc4cccnc4)ccnc23)c1	-0.4	-0.3	89.5*	6.6
COCC(=O)Oc1c(Sc2ccccc2[N+](=O)[O-])c(C)nn1-c1ccccc1	1.3	0.1	5.5	14.0
Oc1cccc(-c2cnc3c(Nc4ccc5[nH]ccc5c4)nccn23)c1	-1.6	0.0	97.0*	-9.2
CCN(CC)c1nc2cc(OC)ccc2cc1C#N	-1.4	2.3*	23.0	-17.3
COc1ccc(-c2nc(Nc3ccc(N4CCOCC4)cc3)c3[nH]cnc3n2)cc1	0.0	-0.3	64.2*	-5.4
O=C1CCCCC(=O)N(c2ccccc2)c2ccccc21	-0.8	0.0	15.4	-9.5
Cc1ccc2c(c1C)N[C@@H](c1ccc(C(=O)O)cc1)[C@H]1CC=C[C@@H]21	-0.6	-0.6	12.0	71.2*
N#CC1=C(SCC(=O)Nc2cccc(Br)c2)NC(=O)CC1c1cccs1 (configuration not stated)	-0.1	0.2	-4.4	-16.4
COc1cccc2cc(C(=O)NCc3cccc(Cl)c3)c(=Nc3ccc(C(=O)O)cc3)oc12	0.8	0.0	34.6*	-1.5
Cc1ccc(S(=O)(=O)N(C)CC(=O)OCN2C(=O)c3ccccc3C2=O)cc1	0.6	-0.1	10.2	-5.6
CCOc1ccc(-c2nc(CSCC(=O)NCCCN3CCCC3)c(C)o2)cc1	0.5	-0.1	-2.6	-4.1
CCn1c(SCC(=O)Nc2ccc(OC)cc2)nnc1-c1cccs1	0.8	0.2	10.0	5.3
COc1ccc(OC)c(NC2=C(Cl)C(=O)N(Cc3ccccc3)C2=O)c1	-2.0	0.3	9.2	26.3
Cc1nn(C)c(C)c1/C=C(/C(=O)C(C)C)n1cncn1	0.9	0.0	3.7	33.4
